“And” between values parts separate entries of the source, which are not always exact repeats. Equal entries are not always repeated. The source made the active and inactive calls.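 How the source made its calls, unless noted: active means normalized viability below 100% at a tested concentration; inactive means the rest.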
Legend:
[1] = stimulators of nuclear beta-catenin in C2C12, primary screen, imaging, WNT3A-conditioned medium, mouse C2C12, NPC library (AID 1117326; in the data active means nuclear beta-catenin stimulation mostly above about 4.2%, no sharp cut-off; inactive means mostly below about 10%); conditions: stronger effect = higher value
[2] = stimulators of insulin release from INS-1E, primary screen, cell-based, 5 mM glucose, NPC library (AID 1117329;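 active means compound raises insulin release from rat beta cells at 5 mM glucose, no numeric limit stated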); conditions: rat INS-1E insulin secretion, at 10 µM, stronger effect = higher value
[3] = growth inhibition of GSK3B-pretreated HCT116 cells – cell-based, CellTiter-Glo, 0.2 to 20 µM (AID 1117336;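 active means compounds lowering colon cancer cell viability after pretreatment blocking the GSK3B kinase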); conditions: HCT116 viability after GSK3B inhibitor, at 20 µM, stronger effect = higher value
[4] = inhibition of endothelial tube formation, primary screen, imaging, VEGF stimulated, CD31 staining, tube area, NPC library (AID 1117340;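 active means compound that reduces growth-factor-driven endothelial tube area in a mixed cell culture, no cutoff stated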); conditions: VEGF-stimulated ADSC/ECFC co-culture, at 10 µM, stronger effect = higher value
[5] = glucagon-like peptide 1 release enhancers, primary assay, NCI-H716 cell line, NPC library (AID 1117341;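 active means compound raises GLP1 secretion from the human gut endocrine cells, with no numeric limit stated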); conditions: NCI-H716 cells, at 10 µM, stronger effect = higher value
[6] = HCT116 colon cancer cell growth inhibition, primary screen, CellTiter-Glo luminescence, NPC library (AID 1117342;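 active means compounds that lower survival of HCT116 colon cancer cells in the luminescence readout, no numeric limit stated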); conditions: at 20 µM (top of the series)
[7] = CellTiter-Glo luminescent readout of SW480 viability loss, NPC library primary (AID 1117343;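 active means compounds that lower viability of the colon cancer cells in the luminescence readout, with no numeric limit stated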); conditions: CellTiter-Glo luminescence; at 20 µM (top of the series)
[8] = decreased DLD-1 cellular survival, CellTiter-Glo luminescent readout, NPC compound collection, primary HTS (AID 1117346;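 active means compounds that lower survival of DLD-1 colon cancer cells in the luminescence readout, no cutoff given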); conditions: DLD-1 viability, CellTiter-Glo luminescence; at 20 µM (top of the series)
[9] = molecular target: 6-phosphogluconate dehydrogenase, decarboxylating (Homo sapiens) (UniProt P52209); assay: 6PGD enzyme inhibitors, primary screen, biochemical, human, recombinant enzyme, NADPH absorbance (AID 1159550;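 active means at least 20% inhibition of 6-phosphogluconate dehydrogenase activity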); conditions: recombinant 6PGD, NADPH absorbance 341 nm; at 10 µM; stronger effect = higher value
6-phosphogluconate dehydrogenase, decarboxylating (Homo sapiens), sequence (P52209 whole entry, looked up): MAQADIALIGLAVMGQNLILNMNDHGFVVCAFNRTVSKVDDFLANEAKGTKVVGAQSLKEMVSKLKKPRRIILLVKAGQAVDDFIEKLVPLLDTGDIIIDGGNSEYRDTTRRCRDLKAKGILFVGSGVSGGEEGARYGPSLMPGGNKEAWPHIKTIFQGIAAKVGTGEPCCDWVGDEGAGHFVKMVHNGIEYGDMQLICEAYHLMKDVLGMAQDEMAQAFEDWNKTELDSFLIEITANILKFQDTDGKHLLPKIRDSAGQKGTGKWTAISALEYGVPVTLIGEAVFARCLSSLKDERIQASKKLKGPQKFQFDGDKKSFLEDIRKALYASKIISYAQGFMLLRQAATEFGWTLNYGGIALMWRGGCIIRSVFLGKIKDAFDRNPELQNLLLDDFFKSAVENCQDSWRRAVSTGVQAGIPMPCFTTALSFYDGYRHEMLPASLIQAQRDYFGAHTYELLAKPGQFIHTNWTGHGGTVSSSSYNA

[10] = differential killing of epithelial or mesenchymal cells, primary screen, imaging, PC-3E GFP, TEM4-18 mCherry, co-culture (AID 1345086;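 active means compounds killing one labelled cell type while sparing the other, by normalised counts and ratio limits, not self-fluorescent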;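 on all read-outs here: cells exposed to compound for 72 h before imaging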;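 on red/green cell ratio (normalised): normalised mesenchymal count divided by normalised epithelial count so high means epithelial killing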); conditions: imaging cell counts, at 1 µM; for red/green cell ratio (normalised): actives lie on both sides, counts scaled to control wells, 1 = unselective
[11] = survival rescue of mitochondrial mutant cells in low glucose, primary screen, MELAS cybrids, Rieske KO mouse fibroblasts, CellTiter-Glo (AID 1508586;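 active means mean z-score across replicates of 1.96 or higher in either the MELAS or the Rieske mutant cell line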;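 further: z relative to plate mean and SD of compound and empty wells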)
F380Y = assay: modulators of BK channel variants, profiling panel, selectivity assay, cell-based, U2OS BacMam, thallium flux, beta subunits (AID 1259406;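 active means thallium flux through the channel raised or lowered by more than 3 SD from vehicle-only wells, actives on both sides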;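 further: initial slope of Thallos dye fluorescence rise after thallium is added; log ratio against the mean of 0.3% DMSO vehicle wells on the same plate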); conditions: at 30 µM
F380Y/beta1 = assay: as above; conditions: at 30 µM
F380Y/beta2Delta = assay: as above; conditions: at 30 µM
F380Y/beta4 = assay: as above; conditions: at 30 µM
[12] = molecular target: Calcium-activated potassium channel subunit alpha-1 (Homo sapiens) + Leucine-rich repeat-containing protein 26 (Homo sapiens) (UniProt Q12791+Q2I0M4); assay: as above; conditions: F380Y/Slo1WT/gamma1, at 30 µM
Calcium-activated potassium channel subunit alpha-1 (Homo sapiens) + Leucine-rich repeat-containing protein 26 (Homo sapiens), sequence (Q2I0M4 whole entry, looked up, one chain of several): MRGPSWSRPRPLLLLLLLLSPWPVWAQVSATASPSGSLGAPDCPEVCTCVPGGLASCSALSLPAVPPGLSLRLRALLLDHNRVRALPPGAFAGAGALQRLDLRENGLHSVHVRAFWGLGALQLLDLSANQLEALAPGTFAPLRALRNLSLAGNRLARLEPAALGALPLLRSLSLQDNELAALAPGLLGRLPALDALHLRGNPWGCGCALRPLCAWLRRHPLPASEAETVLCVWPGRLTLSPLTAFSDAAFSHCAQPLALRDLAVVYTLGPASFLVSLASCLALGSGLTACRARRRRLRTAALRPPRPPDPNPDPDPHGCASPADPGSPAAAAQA

R275C = assay: as above; conditions: at 30 µM
R275C/beta1 = assay: as above; conditions: at 30 µM
[13] = ovarian cancer cell viability with rucaparib, profiling panel, oncology-focused library, rucaparib conditional (AID 1508598); conditions: patient-derived ovarian cancer cells, CellTiter-Glo viability, 144 h, stronger effect = lower value
[14] = measured here: epithelial PC-3E GFP cell survival
[15] = measured here: mesenchymal TEM4-18 mCherry cell survival
[16] = MELAS cybrid survival, CellTiter-Glo 48 h, stronger effect = higher value
[17] = Rieske KO mouse fibroblast survival, CellTiter-Glo 72 h

With `COc1ccc(Cl)cc1C(=O)NCCc1ccc(S(=O)(=O)NC(=O)NC2CCCCC2)cc1` the nuclear beta-catenin stimulation ([1]; at 10 µM) was -0.8% (inactive), the nuclear beta-catenin stimulation ([1]; stimulation, at 2 µM) was -0.5% and the insulin secretion stimulation [2] was 28.1% (active). The viability decrease [3] was 17.8% (inactive), the tube area decrease [4] was 12% (inactive) and the GLP1 secretion stimulation [5] was 4.4% (inactive). The inhibition of viability [6] was 20% (inactive), the viability decrease (inhibition) [7] was 72.3% (active) and the viability decrease (inhibition) [8] was 14.1% (inactive). For the same compound, the inhibition [9] was 12.3% (inactive), the red/green cell ratio (normalised) [10] was 1.5 (inactive) and the normalised cell number [10, 14] was 0.7. The normalised cell number [10, 15] was 1.05, the z-score [11, 16] was 0.114 (inactive) and -0.333 (inactive) and 0.459 (inactive) and the z-score [11, 17] was 0.113 and 0.377 and -0.0891. For the same compound, the log fold change Tl+ flux (F380Y) was 0.0726 (inactive), the log fold change Tl+ flux (F380Y/beta1) was 0.119 (active) and the log fold change Tl+ flux (F380Y/beta2Delta) was 0.0268 (inactive). The log fold change Tl+ flux (F380Y/beta4) was 0.115 (active), the log fold change Tl+ flux [12] was 0.0583 (inactive) and the log fold change Tl+ flux (R275C) was 0.027 (inactive). The log fold change Tl+ flux (R275C/beta1) was 0.142 (active).

In the case of `CC(C)C(=O)Nc1ccc([N+](=O)[O-])c(C(F)(F)F)c1`, the nuclear beta-catenin stimulation ([1]; at 10 µM) is reported as 0.6% (inactive), the nuclear beta-catenin stimulation ([1]; stimulation, at 2 µM) is reported as -0.2% and the insulin secretion stimulation [2] is reported as 3.4% (inactive). For the same compound, the viability decrease [3] was 13.4% (inactive), the tube area decrease [4] was -12.8% (inactive) and the GLP1 secretion stimulation [5] was -0.5% (inactive). For the same compound, the inhibition of viability [6] was 25.5% (inactive), the viability decrease (inhibition) [7] was 40.5% (inactive) and the viability decrease (inhibition) [8] was -3.7% (inactive). The inhibition [9] was -5.89% (inactive), the red/green cell ratio (normalised) [10] was 1.03 (inactive) and the normalised cell number [10, 14] was 0.92. For the same compound, the normalised cell number [10, 15] was 0.95, the z-score [11, 16] was -0.353 (inactive) and 0.314 (inactive) and 0.345 (inactive) and the z-score [11, 17] was 0.471 and 0.28 and 0.177. The viability ([13]; at 0.000305 µM, OCI-C5x cells, with rucaparib 10 µM, 100% = cells with rucaparib alone) was 102% (inactive), the viability ([13]; at 0.000305 µM, OCI-C5x cells, without rucaparib) was 114% (inactive) and the viability ([13]; at 0.000305 µM, OCI-P5x cells, with rucaparib 20 µM, 100% = cells with rucaparib alone) was 93.2% (active). For the same compound, the viability ([13]; at 0.000305 µM, OCI-P5x cells, without rucaparib) was 103% (inactive), the viability ([13]; at 0.00122 µM, OCI-C5x cells, with rucaparib 10 µM, 100% = cells with rucaparib alone) was 114% (inactive) and the viability ([13]; at 0.00122 µM, OCI-C5x cells, without rucaparib) was 115% (inactive). The viability ([13]; at 0.00122 µM, OCI-P5x cells, with rucaparib 20 µM, 100% = cells with rucaparib alone) was 98.6% (active), the viability ([13]; at 0.00122 µM, OCI-P5x cells, without rucaparib) was 104% (inactive) and the viability ([13]; at 0.00488 µM, OCI-C5x cells, with rucaparib 10 µM, 100% = cells with rucaparib alone) was 111% (inactive). The viability ([13]; at 0.00488 µM, OCI-C5x cells, without rucaparib) was 113% (inactive), the viability ([13]; at 0.00488 µM, OCI-P5x cells, with rucaparib 20 µM, 100% = cells with rucaparib alone) was 107% (inactive) and the viability ([13]; at 0.00488 µM, OCI-P5x cells, without rucaparib) was 106% (inactive). The viability ([13]; at 0.0195 µM, OCI-C5x cells, with rucaparib 10 µM, 100% = cells with rucaparib alone) was 114% (inactive), the viability ([13]; at 0.0195 µM, OCI-C5x cells, without rucaparib) was 118% (inactive) and the viability ([13]; at 0.0195 µM, OCI-P5x cells, with rucaparib 20 µM, 100% = cells with rucaparib alone) was 104% (inactive). For the same compound, the viability ([13]; at 0.0195 µM, OCI-P5x cells, without rucaparib) was 105% (inactive), the viability ([13]; at 0.0781 µM, OCI-C5x cells, with rucaparib 10 µM, 100% = cells with rucaparib alone) was 112% (inactive) and the viability ([13]; at 0.0781 µM, OCI-C5x cells, without rucaparib) was 116% (inactive). For the same compound, the viability ([13]; at 0.0781 µM, OCI-P5x cells, with rucaparib 20 µM, 100% = cells with rucaparib alone) was 103% (inactive), the viability ([13]; at 0.0781 µM, OCI-P5x cells, without rucaparib) was 112% (inactive) and the viability ([13]; at 0.313 µM, OCI-C5x cells, with rucaparib 10 µM, 100% = cells with rucaparib alone) was 109% (inactive). For the same compound, the viability ([13]; at 0.313 µM, OCI-C5x cells, without rucaparib) was 109% (inactive), the viability ([13]; at 0.313 µM, OCI-P5x cells, with rucaparib 20 µM, 100% = cells with rucaparib alone) was 109% (inactive) and the viability ([13]; at 0.313 µM, OCI-P5x cells, without rucaparib) was 115% (inactive). The viability ([13]; at 1.25 µM, OCI-C5x cells, with rucaparib 10 µM, 100% = cells with rucaparib alone) was 107% (inactive), the viability ([13]; at 1.25 µM, OCI-C5x cells, without rucaparib) was 118% (inactive) and the viability ([13]; at 1.25 µM, OCI-P5x cells, with rucaparib 20 µM, 100% = cells with rucaparib alone) was 101% (inactive). For the same compound, the viability ([13]; at 1.25 µM, OCI-P5x cells, without rucaparib) was 113% (inactive), the viability ([13]; at 5 µM, OCI-C5x cells, with rucaparib 10 µM, 100% = cells with rucaparib alone) was 112% (inactive) and the viability ([13]; at 5 µM, OCI-C5x cells, without rucaparib) was 133% (inactive). The viability ([13]; at 5 µM, OCI-P5x cells, with rucaparib 20 µM, 100% = cells with rucaparib alone) was 104% (inactive), the viability ([13]; at 5 µM, OCI-P5x cells, without rucaparib) was 112% (inactive) and the log fold change Tl+ flux (F380Y) was 0.0165 (inactive). The log fold change Tl+ flux (F380Y/beta1) was 0.104 (inactive), the log fold change Tl+ flux (F380Y/beta2Delta) was -0.0159 (inactive) and the log fold change Tl+ flux (F380Y/beta4) was -0.0805 (inactive). The log fold change Tl+ flux [12] was -0.0492 (inactive), the log fold change Tl+ flux (R275C) was -0.0976 (active) and the log fold change Tl+ flux (R275C/beta1) was -0.0165 (inactive).
